# PubChem BioAssay (NCATS)
# Unmarked numbers belong to inactive results. Results filed as inconclusive are left out. Entries that show only a call come without a potency. Calls of active or inactive are those of the source. Calls come from the whole dose curve; as a rule, active = well fitted curve in the direction sought with a large enough effect; inconclusive = small, poorly fitted or top-dose-only effect, or another doubt; inactive = no such curve, though single readings can be large; an effect the other way counts as inactive or inconclusive.
# What was measured:
# [1] = molecular target: Glutathione peroxidase 1 (Homo sapiens) (UniProt P07203); assay: Primary qHTS Assay for Inhibitors of Recombinant Selenoprotein Glutathione Peroxidase 1 (GPX1) (AID 1845191); note: nearly all actives have a fitted effect of over 65% in size
# Glutathione peroxidase 1 (Homo sapiens), sequence (P07203 whole entry, looked up): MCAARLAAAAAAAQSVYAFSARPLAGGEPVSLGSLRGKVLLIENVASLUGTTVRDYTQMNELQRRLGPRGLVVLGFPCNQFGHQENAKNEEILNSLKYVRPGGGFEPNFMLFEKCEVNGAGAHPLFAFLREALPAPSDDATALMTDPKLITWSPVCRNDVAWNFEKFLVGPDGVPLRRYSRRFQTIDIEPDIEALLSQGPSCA
# In short: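 NADPH consumption tracked by fluorescence at 340/450 nm between t=0 and t=15 min, room temperature. Final mix: 10 nM GPX1, 100 nM glutathione reductase, 1 mM GSH, 0.5 mM NADPH, 0.5 mM cumene hydroperoxide, 0.01% BSA; 30 min compound–enzyme preincubation.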
# [2] = molecular target: Phospholipid hydroperoxide glutathione peroxidase GPX4 (Homo sapiens) (UniProt P36969); assay: Primary qHTS Assay for Inhibitors of Recombinant Selenoprotein Glutathione Peroxidase 4 (GPX4) (AID 1845192); note: nearly all actives have a fitted effect of over 65% in size; for activity change, negative = inhibition: series mostly up to about 50 µM
# Phospholipid hydroperoxide glutathione peroxidase GPX4 (Homo sapiens), sequence (P36969 whole entry, looked up): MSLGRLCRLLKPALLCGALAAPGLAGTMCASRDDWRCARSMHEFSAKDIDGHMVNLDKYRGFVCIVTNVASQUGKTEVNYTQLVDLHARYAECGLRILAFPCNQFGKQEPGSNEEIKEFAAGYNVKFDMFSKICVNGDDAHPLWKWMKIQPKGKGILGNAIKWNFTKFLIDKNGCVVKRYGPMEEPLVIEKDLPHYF
# In short: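 NADPH consumption followed by fluorescence at 340/450 nm, t=0 and after 15 min at room temperature. Reaction started with cumene hydroperoxide (0.5 mM final) after 30 min compound–GPX4 preincubation; final 200 nM GPX4, 100 nM GR, 1 mM GSH, 0.5 mM NADPH.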
# [3] = molecular target: Luciferin 4-monooxygenase (Photinus pyralis) (UniProt P08659); assay: Primary firefly luciferase (FLuc) qHTS assay for identification of artifact compounds. (AID 1845220); note: nearly all actives have a fitted effect of over 60% in size; for activity change, negative = inhibition: series mostly up to about 54 µM
# In short: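 Compounds sat 15 min at room temperature with 10 uM luciferin and 10 uM ATP (pH 7.6 Tris acetate). Firefly luciferase (10 nM final) was then added, and luminescence was read 5 min later. Data normalized to no-enzyme and DMSO controls were Hill-fitted.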
# [4] = Primary fluorescence-based thiol-reactive (MSTI) qHTS assay for identification of artifact compounds. (AID 1845221); note: nearly all actives have a fitted effect of over 65% in size; note: potency is the fitted concentration of half-maximal effect;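 for activity change, negative = thiol reactive: series mostly up to about 54 µM; thiol-reactive compounds lower the probe fluorescence signal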
# In short: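 In PBS pH 7.4 with 2% DMSO, each compound met 4 uM MSTI for one hour at ambient temperature, shielded from light, before fluorescence detection.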
# [5] = tested on: Nanoluciferase (engineered Oplophorus gracilirostris luciferase); assay: Primary Nanoluciferase (NLuc) qHTS assay for identification of artifact compounds. (AID 1845222); note: series mostly up to about 54 µM
# In short: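 Luminescence from secreted NLuc (filtered, 1:55-diluted S16 cell medium) read 5 min after Nano-Glo substrate; compounds preincubated 15 min, RT. Hill fits of inhibition normalized to DMSO and no-enzyme.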
# [6] = Primary redox qHTS assay for identification of artifact compounds. (AID 1845223)
# In short: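 Redox-cycling detection via DTT (250 uM final) oxidation coupled to Amplex Red (25 uM)/HRP (250 mU/mL) in HBSS. 15 min preincubation plus 30 min after DTT, room temperature. Ex/Em 525/598 nm; 4-parameter Hill fit against DMSO and 10 uM DA3003.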
SMILES,Potency [1],Potency [2],Potency [3],Potency [4],Potency [5],Potency [6],"activity change, negative = inhibition [3]","activity change, negative = thiol reactive [4]","activity, negative = inhibition [5]",redox activity (% of DA3003) [6]
CC(C)(C)OC(=O)N1CCC(OCc2nc(-c3ccncc3)no2)CC1,inactive,inactive,inactive,inactive,inactive,inactive,–,–,–,–
CC(C)CCC(=O)CC1c2ccccc2C(=O)N1c1ccc2ccc(Cl)nc2n1 (stereo not given),inactive,inactive,inactive,inactive,inactive,inactive,–,–,–,–
C[C@@H]1O[C@@H](O[C@H]2[C@H](O)[C@@H](O)[C@H](OC3CCC4(C)C5CCC(C)(C(CO)OC6OC(CO)C(O)C(O)C6O)CC5=CCC4C3(C)C)O[C@@H]2CO)[C@H](O)[C@H](O)[C@H]1O (stereo not given in full),inactive,inactive,inactive,inactive,inactive,inactive,–,–,–,–
C/C1=C\[C@H]2OC(=O)[C@@H](C)[C@@H]2CC/C(C(=O)O)=C/CC1,inactive,inactive,inactive,11.9 µM (active),inactive,inactive,–,–,–,–
CC1(C)CC[C@]2(C(=O)OC3OC(CO)C(O)C(O)C3O)CC[C@]3(C)C(=CCC4[C@@]5(C)CC[C@H](OC6OC(C(=O)O)C(O)C(OC7OC(CO)C(O)C(O)C7O)C6O)C(C)(C)C5CC[C@]43C)C2C1 (stereo not given in full),inactive,inactive,–,–,–,–,2.81% [at 11.6 µM],338% [at 11.5 µM],2.64% [at 11.6 µM],0.227% [at 11.5 µM]
COC(=O)c1cc(OC)cc(OC)c1C(=O)c1c(OC)cc2c(c1O)C1CCCC(C)(O2)O1 (stereo not given),inactive,inactive,inactive,inactive,inactive,inactive,–,–,–,–
Cc1[nH]c2ccccc2c1C1=C(NCCc2ccc(F)cc2)C(=O)N(C)C1=O,inactive,inactive,inactive,1.5 µM (active),inactive,inactive,–,–,–,–
CC(=O)O[C@@H]1[C@@H](CO)O[C@@](CO)(O[C@H]2O[C@H](COC(=O)/C=C/c3ccccc3)[C@@H](O)[C@H](O)[C@H]2O)[C@H]1O,inactive,inactive,inactive,4.62 µM (active),inactive,inactive,–,–,–,–
COc1cc(O)cc(C)c1C(=O)O[C@@H]1[C@H](O)[C@@H](CO)O[C@H]1n1ccc(=O)[nH]c1=O,inactive,inactive,inactive,inactive,inactive,inactive,–,–,–,–
O=C1CC2(CCCC2)[C@H](O)C(=O)N1CCCCN1CCN(c2ncccn2)CC1,inactive,inactive,inactive,inactive,inactive,inactive,–,–,–,–
O=C(COc1cccc2c(=O)[nH]ccc12)c1ccccc1,inactive,inactive,inactive,inactive,inactive,inactive,–,–,–,–
CC(=O)O[C@@H]1c2c(C)coc2C(=O)[C@@]23O[C@@H]2CC[C@H](C)[C@@]13C,inactive,inactive,inactive,inactive,inactive,inactive,–,–,–,–
Cc1ccc(-c2c(C(=O)CF)n(CCCO)c3ncnc(N)c23)cc1,inactive,inactive,inactive,inactive,inactive,inactive,–,–,–,–
O=C(CN1C(=O)C2(CCCC2)NCC1c1cc(F)cc(F)c1)Nc1ccc2c(c1)CC1(C2)C(=O)Nc2ncccc21 (stereo not given),inactive,inactive,inactive,inactive,inactive,inactive,–,–,–,–
COc1ncc2cc(C(=O)Nc3cc(C(=O)NCc4cccc(Cl)c4)ccc3Cl)c(=O)[nH]c2n1,inactive,inactive,inactive,inactive,inactive,inactive,–,–,–,–
CC(Oc1cc(-n2cnc3ccc(CN4CCN(C)CC4)cc32)sc1C(N)=O)c1ccccc1C(F)(F)F (stereo not given),inactive,inactive,inactive,inactive,inactive,inactive,–,–,–,–
O=C1NC2CCc3nc4ccccc4c(=O)n3C2=Nc2ccccc21 (stereo not given),inactive,inactive,inactive,inactive,inactive,inactive,–,–,–,–
CC1(O)CCCC2(C)C1CCC13CC(CO)C(CCC12)C3 (stereo not given),inactive,inactive,inactive,inactive,inactive,inactive,–,–,–,–
CN[C@H](C(=O)N[C@H](C(=O)N(C)[C@H](/C=C(\C)C(=O)O)C(C)C)C(C)(C)C)C(C)(C)c1ccccc1,inactive,inactive,inactive,inactive,inactive,inactive,–,–,–,–
Cn1cc(-c2ccc3nnc(Sc4ccc5nn(C)cc5c4)n3n2)cn1,inactive,inactive,inactive,inactive,inactive,inactive,–,–,–,–
